Screens from PubChem BioAssay.
12-LOX inh = ALOX12 (human) lipoxygenase inhibition. 580,000 tested, 1.1% active. P18054. purified 12hLO, xylenol orange hydroperoxide absorbance. AID 1671190. Potency, µM (doses to about 108 µM), inactives show at the highest dose activity change, negative = inhibition, most hits filed as inhibitors; note: % is set by controls: 0 for no effect and ±100 for the full control effect
Target sequence (P18054 whole entry, looked up): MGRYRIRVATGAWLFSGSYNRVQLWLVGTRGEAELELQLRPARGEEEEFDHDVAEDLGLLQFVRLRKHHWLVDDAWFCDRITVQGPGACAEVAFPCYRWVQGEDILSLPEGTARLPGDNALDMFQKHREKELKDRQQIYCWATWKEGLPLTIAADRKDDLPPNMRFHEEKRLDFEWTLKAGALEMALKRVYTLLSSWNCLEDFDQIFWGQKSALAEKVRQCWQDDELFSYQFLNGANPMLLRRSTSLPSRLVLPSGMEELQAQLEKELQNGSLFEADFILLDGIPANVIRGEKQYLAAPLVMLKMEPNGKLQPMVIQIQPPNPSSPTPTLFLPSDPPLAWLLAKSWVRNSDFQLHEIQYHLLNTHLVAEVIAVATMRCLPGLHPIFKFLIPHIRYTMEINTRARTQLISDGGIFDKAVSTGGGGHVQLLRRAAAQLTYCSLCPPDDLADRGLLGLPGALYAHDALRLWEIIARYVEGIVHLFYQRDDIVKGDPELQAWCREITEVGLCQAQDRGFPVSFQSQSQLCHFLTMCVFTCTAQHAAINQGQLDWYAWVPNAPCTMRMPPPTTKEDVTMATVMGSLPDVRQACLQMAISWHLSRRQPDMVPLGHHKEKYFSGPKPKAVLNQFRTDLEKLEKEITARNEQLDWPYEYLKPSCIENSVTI
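Hydroperoxide product was detected by ferrous iron/xylenol orange as the 573 to 405 nm absorbance ratio. Arachidonic acid at 40 uM (final) was turned over for 30 min at room temperature by 150 nM human 12hLO, pH 7.0 Hepes buffer, after 15 min compound preincubation.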
KB-V1 MDR tox = kills drug-selected multidrug resistant KB-V1 cells. KB-V1 MDR cells viability, CellTiter-Glo, 72 h. Potency, µM (doses to about 46.1 µM), actives largely listed as cytotoxic. 400,000 tested, 3.4% active. AID 1347076; note: % is set by controls: 0 for no effect and ±100 for the full control effect; nearly all actives have a fitted effect of over 60% in size
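In this primary screen, KB-V1 cells overexpressing P-gp are incubated with library compounds (lowest to highest concentration) for 72 h at 37 degrees C before a luminescent ATP viability read.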
SW480 rereplic = inducers of DNA re-replication in SW480 colon cancer cells. SW480 DNA re-replication, Hoechst DNA content imaging, 48 h. Potency, µM (series often up to 46.1 µM), inactives show at the top dose re-replication activation, most hits filed as activators. 340,000 tested, 1.8% active. AID 624297; note: % of control where 0% means no effect; nearly all actives have a fitted effect of over 55% in size
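Image-based DNA-content assay: after two days of treatment, nuclei were labelled with the DNA dye Hoechst and imaged, and hits were compounds raising the count of nuclei showing high fluorescence intensity.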
PINK1 expr mod = PINK1 expression modulation; PINK1 immunofluorescence, high-content cytometry, 24 h; Potency, µM (series often up to 76.6 µM), without a hit: at the top dose activation (PINK1 increase), hits mostly activators; 410,000 tested, 0.2% active; active = well fitted activation curve with a large enough effect; inconclusive = small, poorly fitted or top-dose-only effect; cell line not stated here; note: % of control where 0% means no effect; nearly all actives have a fitted effect of over 65% in size
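Stable cell line treated 24 h with compounds at 5 concentrations (CCCP controls), then fixed and immunostained for PINK1 plus nuclear and cell stains; PINK1 immunofluorescence quantified by laser-scanning microplate cytometry.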
MCF10A rereplic = DNA re-replication induction in MCF 10a cells | MCF 10A DNA re-replication, Hoechst nuclear intensity, 48 h | AID 624296 | Potency, µM (titrated, usually from 46.1 µM), for the others: at the highest dose activity, positive = re-replication, actives largely listed as activators | 350,000 tested, 2.9% active; note: % of control where 0% means no effect; nearly all actives have a fitted effect of over 50% in size
KB-3-1 cytotox = KB-3-1 parental cell cytotoxicity | KB-3-1 viability, CellTiter-Glo ATP luminescence, 72 h | Potency, µM (top dose mostly 46.1 µM), usual class: cytotoxic | 400,000 tested, 1.4% active | AID 1347075; note: % is set by controls: 0 for no effect and ±100 for the full control effect; nearly all actives have a fitted effect of over 60% in size
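KB-3-1 parental drug-naive adenocarcinoma cells in DMEM/10% FBS, incubated 72 h at 37 C with pin-transferred compounds across a concentration series. Viability by CellTiter-Glo luminescence; concentration-response curves fitted after normalization.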
* marks the source's active call; other numbers are inactive results; i = inactive; ? = inconclusive; · = not tested or not shown; ! = a repeat was not active; [ ] = dose if it differs, or a comment. Compounds with a hit are over-represented: about 5.8% of the library has one in this group of screens. Unless noted, calls come from the whole dose curve; as a rule, active = well fitted curve in the direction sought with a large enough effect; inconclusive = small, poorly fitted or top-dose-only effect, or another doubt; inactive = no such curve, though single readings can be large; an effect the other way counts as inactive or inconclusive. Potency is the fitted concentration of half-maximal effect.

SMILES	12-LOX inh	KB-V1 MDR tox	SW480 rereplic	PINK1 expr mod	MCF10A rereplic	KB-3-1 cytotox
C=CCn1c(CCNC(=O)c2cccs2)nnc1SCC(=O)c1ccc(Cl)cc1	-26%	i	?	2%[38.3 µM]	26µM*	i
CCn1c2ccccc2c2cc(NC(=O)CSc3nnc(-c4cccc(C)c4)o3)ccc21	-7%	?	?	3%	?	23µM*
COc1ccc(-c2cc(C(F)F)n3ncc(C(=O)N4CCSCC4)c3n2)cc1	-73%	i	5.2µM*	-1%	?	i
COc1ccccc1C1=NN(C(=O)C(C)C)C(c2ccc3nccnc3c2)C1 (stereo unspecified)	-45%	·	·	·	·	·
C[C@H](CO)N1C[C@H](C)[C@@H](CN(C)C)Oc2c(NS(=O)(=O)c3cn(C)cn3)cccc2C1=O	-3%	i	0.92µM*	-1%	-9%	i
O=S(=O)(c1ccccc1C(F)(F)F)N1CC(c2nc(Cc3ccccc3)no2)C1	26%	·	·	·	·	·
O=C(CNC(=S)NC(=O)c1ccc(Br)o1)c1ccccc1	11%	i	21µM*	18%	6.5µM*	i
CCn1c2ccccc2c2cc(NC(=O)CSc3nnc(-c4ccccc4)o3)ccc21	5%	?	0.65µM*	9%	?	i
N/C(=N\OC(=O)COc1ccc(Cl)cc1)c1cccnc1	?	?	-5%	1%	-2%	i
CCc1nnc(CN2CCC(c3nc4ccccc4s3)CC2)o1	110%	·	·	·	·	·
S=C(NCc1ccccc1)NCc1cccc(Cl)c1	?	i	1%	1%	4%	i
CCOC(=O)c1sc2nccc(N(C)C)c2c1N=CNOC	82%	?	-2%	-2%	12%	?
CCn1nccc1C(=O)N1CCC2(CC1)NC(=O)N(c1cccc(F)c1)N2	4µM*	·	·	·	·	·
COc1cccc(C(=O)Cn2c(=N)n(C)c3ccccc32)c1	15%	i	0%	-2%	6%	10µM*
CCN1CCN(C(C(=O)O)c2c[nH]c3cc(NC(=O)CCC(=O)O)ccc23)CC1 (stereo unspecified)	-11%	·	·	·	·	·
Cc1cccc(C)c1N=Cc1c(O)n(-c2nccs2)c(=O)c2ccccc12	·	23µM*	1%	-1%	3%	i
COc1cc(S(=O)(=O)N(Cc2cccs2)CC2CCCO2)ccc1-n1cnnn1 (stereo unspecified)	17%	?	2%	-1%[38.3 µM]	12%	i
COc1ccc(CNC(=O)c2cc3cc(OC)ccc3oc2=O)cc1	-18%	?	-8%	11%	16µM*	15µM*!
Cc1noc2c(NCCCn3ccnc3)cc(-c3ccccc3)nc12	68%[176 µM]	·	·	·	·	·
Cc1nc(-c2ccccc2)sc1C(=O)NS(=O)(=O)c1ccc(CN2CCN(c3ccccc3)CC2)cc1	32µM*	i	·	-1%	·	i
CCCOc1ccc(CSCCNC(=S)Nc2ccccc2)cc1	?	?	15%	?	?	i
O=C(C[n+]1cc(Br)cc2ccccc21)c1ccccc1	?	i	?	40µM*	-4%	i
COc1cc(OC)cc(OC(C)C(=O)Nc2ccc(F)cc2)c1 (stereo unspecified)	-17%	·	·	·	·	·
COc1ccc(N(Cc2ccccc2)C(=O)c2ccccc2[N+](=O)[O-])cc1	24%	15µM*	9%	1%	4%	?
Cc1ccc(N(Cc2ccco2)C(=O)CCc2ncc(-c3ccc(F)cc3F)o2)cc1	-19%	·	·	·	·	·
SMILES	12-LOX inh	KB-V1 MDR tox	SW480 rereplic	PINK1 expr mod	MCF10A rereplic	KB-3-1 cytotox
CCOCCOC(=O)c1[nH]c2c(c1C)C(=O)CC(c1cccs1)C2 (stereo unspecified)	-9%	1.2µM*	1.2µM*	7%	?	0.92µM*
C=CCC[C@H](Cc1ccc(F)cc1)C(=O)OC[C@@H](Cc1c[nH]c2ccccc12)NC(=O)[C@@H](CC=C)CC(=O)N[C@@H](CO)Cc1ccccc1	?	i	?	5%	18µM*	?
O=C(Oc1ccccc1/C=C\C(=O)c1cc2ccccc2o1)c1cccc(F)c1	-10%	?	?	-3%	18µM*	i
Cc1cc(C(=O)N[C@H](c2ccccc2)[C@@]2(C)C[C@@H]2[C@@H](C)C(=O)Nc2ccc3ccccc3c2)n(C)n1	?	?	15µM*	20%	?	?
Cc1nccc(-c2cccc(N/N=C(\C#N)C(=O)c3ccccc3)c2)n1	224%	?	?	10%	13%	?
O=C(NNC(=O)c1cc(-c2ccco2)nc2ccccc12)c1ccccc1	?	i	-62%	1%	-23%	i
COC(=O)c1sc2nc(CN(C)Cc3ccc(F)cc3)[nH]c(=O)c2c1C	-2%	·	·	·	·	·
CCCN(C)c1nccnc1OC1CCN(C(=O)c2ccc(F)cc2)C1 (stereo unspecified)	46%	·	·	·	·	·
